Source: PubChem BioAssay (Tox21)
Records with an inconclusive call do not appear. The source made the active and inactive calls. Unless noted, calls come from the whole dose curve; as a rule, active = well fitted curve in the direction sought with a large enough effect in the repeat runs; inconclusive = weak or mixed curves; inactive = no such curve, though single readings can be large; an effect the other way counts as inactive or inconclusive.

How the values were obtained:
[1] = A CellTox Green Cytotoxicity Assay to monitor cytotoxicity in HEK293 cells - 32 hour (AID 1224881); note: nearly all actives have a fitted effect of over 40% in size
Outline: (§1)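 Tox21 screen in HEK293: membrane-impermeant cyanine dye fluoresces on binding dead-cell DNA; compound pinned 5 h post-seeding, plates held at 37 C, signal read repeatedly through 40 h.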

[2] = A CellTox Green Cytotoxicity Assay to monitor cytotoxicity in HepG2 cells - 0 hour (AID 1224882); note: nearly all actives have a fitted effect of over 35% in size
Outline: (§2)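 Measurements at 0, 8, 16, 24, 32 and 40 h of treatment captured CellTox Green fluorescence in HepG2 cells that had been co-plated with reagent and preincubated 5 h at 37 C/5% CO2.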

[3] = A CellTox Green Cytotoxicity Assay to monitor cytotoxicity in HepG2 cells - 32 hour (AID 1224883); note: nearly all actives have a fitted effect of over 50% in size
Outline: as §2

[4] = A CellTox Green Cytotoxicity Assay to monitor cytotoxicity in HEK293 cells - 8 hour (AID 1224884); note: nearly all actives have a fitted effect of over 35% in size
Outline: as §1

[5] = qHTS RealTime-Glo MT Cell Viability Assay in HepG2 cells - 16 hour (AID 1224885); note: nearly all actives have a fitted effect of over 50% in size
Outline: (§3)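 Viability was tracked continuously by NanoLuc luminescence from prosubstrate reduced by living HepG2 cells, at successive time points over 40 h of compound exposure. Cells with reagent were preincubated 5 h at 37 °C before compound addition.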

[6] = qHTS RealTime-Glo MT Cell Viability Assay in HEK293 cells - 24 hour (AID 1224886); note: top concentration of the series differs between compounds; nearly all actives have a fitted effect of over 50% in size
Outline: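 Viability tracked continuously by luminescence as live cells reduce a prosubstrate for NanoLuc; HEK293 cells preincubated 5 h, compound-treated at 37 C, and read at 0, 8, 16, 24, 32 and 40 h.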

[7] = qHTS RealTime-Glo MT Cell Viability Assay in HEK293 cells - 8 hour (AID 1224887); note: top concentration of the series differs between compounds; nearly all actives have a fitted effect of over 50% in size
Outline: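 HEK293 + NanoLuc + prosubstrate, 600 cells/well; 5 h, 37 C/5% CO2; compound 23 nL in DMSO by pintool; 37 C; luminescence read at 0, 8, 16, 24, 32 and 40 h time points.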

[8] = qHTS RealTime-Glo MT Cell Viability Assay in HepG2 cells - 0 hour (AID 1224889); note: nearly all actives have a fitted effect of over 50% in size
Outline: as §3

[9] = A CellTox Green Cytotoxicity Assay to monitor cytotoxicity in HepG2 cells - 8 hour (AID 1224890); note: nearly all actives have a fitted effect of over 45% in size
Outline: as §2

[10] = qHTS assay to identify small molecule antagonists of the estrogen receptor alpha (ER-alpha) signaling pathway using the BG1 cell line in the presence of 0.1 nM 17-beta-estradiol - cell viability counter screen (AID 1259241); note: nearly all actives have a fitted effect of over 40% in size
Outline: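 The cell line endogenously expresses full-length ER-alpha and carries four EREs driving luciferase. Cells are cultured 5 days hormone-free, treated 22 hr with compounds and 0.1 nM estradiol, then viability is read by fluorescence.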

[11] = qHTS assay to identify small molecule antagonists of the androgen receptor (AR) signaling pathway using the MDA cell line in the presence of 0.5 nM R1881 - cell viability counter screen (AID 1259242); note: nearly all actives have a fitted effect of over 45% in size
Outline: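 Concentration-response screen of compounds for toxicity in MDA-kb2 reporter cells: 16 hr at 37C with 0.5 nM R1881, endpoint live-cell protease fluorescence measured in the reporter wells.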

[12] = target: Estrogen receptor (Homo sapiens) (UniProt P03372); assay: qHTS assay to identify small molecule antagonists of the estrogen receptor alpha (ER-alpha) signaling pathway using the BG1 cell line in the presence of 0.1 nM 17-beta-estradiol (AID 1259244); note: nearly all actives have a fitted effect of over 50% in size
Outline: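 Compounds were tested against 0.1 nM (final) 17beta-estradiol in VM7Luc4E2 cells, which express full-length ER-alpha and an ERE-luciferase reporter; luminescence was recorded following 22 h exposure.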

[13] = qHTS assay to identify small molecule HDAC inhibitors (AID 1259364);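 note: wild-type HCT-116 cells with endogenous class I/II HDAC activity; top concentration of the series differs between compounds; nearly all actives have a fitted effect of over 45% in size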
Outline: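 Screening used wild-type human colon HCT-116 cells incubated overnight, dosed with compounds for 2 hours, and assayed with a homogeneous luminogenic HDAC I/II reagent for 30 minutes at room temperature.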

[14] = qHTS assay to identify small molecule HDAC inhibitors - cell viability counter screen (AID 1259365)
Outline: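 Viability readout: CellTiter-Glo luminescence. Wild-type HCT-116 cells, 2hr compound treatment following overnight attachment at 37 C.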

[15] = qHTS assay to identify small molecule agonists of the sonic hedgehog signaling (Shh) pathway - cell viability counter screen (AID 1259366); note: nearly all actives have a fitted effect of over 50% in size; note: potency is the fitted concentration of half-maximal effect
Outline: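 Viability measured fluorometrically (CellTiter-Fluor, 1hr, 37C) in 3T3 Gli1-Luc reporter cells after 23hr compound exposure within a 24hr incubation at 37C/5% CO2.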

[16] = qHTS assay to identify small molecule agonists of the sonic hedgehog signaling (Shh) pathway (AID 1259368; calls by dose curve;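 note: NIH/3T3-derived 3T3Gli1-Luc cells carrying a stable Gli1-driven firefly luciferase reporter; series mostly up to about 92 µM; nearly all actives have a fitted effect of over 15% in size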)
Outline: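 Hedgehog pathway agonism scored by increased firefly luciferase luminescence in 3T3Gli1-Luc cells treated 24 hr at 37 C; detection used a 30 min room-temperature reagent incubation.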

[17] = qHTS assay to identify small molecule antagonists of the sonic hedgehog signaling (Shh) pathway - cell viability counter screen (AID 1259367); note: nearly all actives have a fitted effect of over 55% in size; note: potency is the fitted concentration of half-maximal effect
Outline: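 Cytotoxicity was assessed in parallel with Shh reporter activity by measuring live-cell protease fluorescence (CellTiter-Fluor) in NIH/3T3 cells stably carrying Gli1-Luc, treated with compound under conditioned medium stimulation for 23 hr plus 1 hr reagent incubation.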

[18] = A CellTox Green Cytotoxicity Assay to monitor cytotoxicity in HEK293 cells - 16 hour (AID 1224888); note: nearly all actives have a fitted effect of over 35% in size
Outline: as §1

[19] = target: Androgen receptor (Homo sapiens) (UniProt P10275); assay: qHTS assay to identify small molecule antagonists of the androgen receptor (AR) signaling pathway using the MDA cell line in the presence of 0.5 nM R1881 (AID 1259243); note: nearly all actives have a fitted effect of over 50% in size
Outline: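 With R1881 held at 0.5 nM (final), compound effects on MMTV-luciferase expression in MDA-kb2 cells were scored by luminescence after a 16 hr, 37C incubation.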

[20] = qHTS assay to identify small molecule phospholipidosis (PLD) inducers (AID 1259344; active = well fitted curve in the direction sought with a large enough effect; an effect the other way counts as inactive or inconclusive)
Outline: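 Cells (HepG2, 900 per well) attach for 4 h, receive LipidTOX Red and compound together, incubate 24 h at 37 C, are fixed 30 min with paraformaldehyde/Hoechst, then imaged at one site per well.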
% is set by controls: 0 for no effect and ±100 for the full control effect.

Sequence of Estrogen receptor (Homo sapiens) (P03372 whole entry, looked up): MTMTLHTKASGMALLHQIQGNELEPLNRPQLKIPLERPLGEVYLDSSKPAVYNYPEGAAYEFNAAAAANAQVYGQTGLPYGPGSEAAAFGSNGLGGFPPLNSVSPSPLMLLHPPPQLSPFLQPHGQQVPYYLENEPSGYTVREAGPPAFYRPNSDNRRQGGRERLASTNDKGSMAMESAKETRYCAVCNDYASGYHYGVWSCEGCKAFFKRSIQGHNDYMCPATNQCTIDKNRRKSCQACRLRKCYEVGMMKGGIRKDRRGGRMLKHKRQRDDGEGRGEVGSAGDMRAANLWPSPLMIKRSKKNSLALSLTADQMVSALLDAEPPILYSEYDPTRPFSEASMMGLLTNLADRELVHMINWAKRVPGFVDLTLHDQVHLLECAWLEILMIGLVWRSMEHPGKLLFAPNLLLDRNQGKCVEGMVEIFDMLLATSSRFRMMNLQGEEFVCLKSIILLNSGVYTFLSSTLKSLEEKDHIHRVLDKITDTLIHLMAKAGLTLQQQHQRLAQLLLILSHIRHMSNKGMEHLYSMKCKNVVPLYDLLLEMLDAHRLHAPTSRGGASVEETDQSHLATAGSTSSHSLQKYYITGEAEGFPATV
Sequence of Androgen receptor (Homo sapiens) (P10275 whole entry, looked up): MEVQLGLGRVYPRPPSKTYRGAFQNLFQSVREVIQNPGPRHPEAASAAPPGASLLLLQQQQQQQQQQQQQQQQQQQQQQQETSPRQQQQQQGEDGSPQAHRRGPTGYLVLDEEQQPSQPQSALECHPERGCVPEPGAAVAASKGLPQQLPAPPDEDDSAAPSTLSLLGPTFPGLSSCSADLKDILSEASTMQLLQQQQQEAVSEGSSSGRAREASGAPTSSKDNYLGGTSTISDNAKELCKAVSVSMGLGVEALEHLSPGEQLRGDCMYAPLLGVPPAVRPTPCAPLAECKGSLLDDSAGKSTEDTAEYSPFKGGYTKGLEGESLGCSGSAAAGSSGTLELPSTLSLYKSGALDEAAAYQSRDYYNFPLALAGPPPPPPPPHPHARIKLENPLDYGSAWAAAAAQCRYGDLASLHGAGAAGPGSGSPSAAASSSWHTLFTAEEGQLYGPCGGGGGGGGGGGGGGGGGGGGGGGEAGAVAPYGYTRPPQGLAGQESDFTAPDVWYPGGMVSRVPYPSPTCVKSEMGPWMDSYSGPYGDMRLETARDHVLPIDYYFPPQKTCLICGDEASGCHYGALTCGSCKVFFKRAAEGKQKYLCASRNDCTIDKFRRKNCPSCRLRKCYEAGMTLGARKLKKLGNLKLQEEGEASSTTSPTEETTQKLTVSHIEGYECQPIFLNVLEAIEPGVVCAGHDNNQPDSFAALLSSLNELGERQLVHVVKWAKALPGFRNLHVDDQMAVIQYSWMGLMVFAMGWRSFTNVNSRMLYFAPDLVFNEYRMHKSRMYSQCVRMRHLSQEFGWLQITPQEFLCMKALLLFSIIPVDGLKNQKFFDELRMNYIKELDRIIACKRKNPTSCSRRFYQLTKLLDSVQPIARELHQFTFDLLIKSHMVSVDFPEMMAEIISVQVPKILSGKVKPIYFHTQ

CO/N=C(\C(=O)N[C@@H]1C(=O)N2C(C(=O)O)=C(CSc3nc(=O)c(O)nn3C)CS[C@H]12)c1csc(N)n1
inactive: outcome [1] | Potency [2] | Potency [3] | outcome [4] | outcome [5] | Potency [6] | Potency [7] | Potency [8] | outcome [9] | outcome [10] | outcome [11] | outcome [12] | Potency [13] | outcome [14] | Potency [15] | outcome [16]

CCOC(=O)CCC(=O)OCC
inactive: outcome [1] | Potency [2] | Potency [3] | outcome [4] | outcome [5] | Potency [6] | Potency [7] | Potency [8] | outcome [9] | outcome [10] | outcome [11] | outcome [12] | Potency [13] | outcome [14] | Potency [15] | Potency [17] | outcome [16]

CCCCCCCCN1CCCC1=O
inactive: outcome [1] | Potency [2] | Potency [3] | outcome [4] | outcome [5] | Potency [6] | Potency [7] | outcome [18] | Potency [8] | outcome [9] | outcome [10] | outcome [11] | Potency [13] | outcome [14] | Potency [17] | outcome [16]

CC1=NN(c2cc(S(=O)(=O)O)ccc2Cl)C(=O)C1N=Nc1ccccc1 (stereo not given)
active: Potency [15] 13.7 µM | Potency [17] 27.3 µM
inactive: outcome [1] | Potency [2] | Potency [3] | outcome [4] | outcome [5] | Potency [6] | Potency [7] | outcome [18] | Potency [8] | outcome [9] | outcome [12] | Potency [13] | outcome [14]

CC[N+](CC)(CC)CCOc1cccc(OCC[N+](CC)(CC)CC)c1OCC[N+](CC)(CC)CC
inactive: outcome [1] | Potency [2] | Potency [3] | outcome [4] | outcome [5] | Potency [6] | Potency [7] | Potency [8] | outcome [9] | outcome [10] | outcome [11] | Potency [19] | outcome [20] | Potency [13] | outcome [14] | Potency [15] | Potency [17] | outcome [16]

Cc1nc2ccc(CN(C)c3ccc(C(=O)N[C@@H](CCC(=O)O)C(=O)O)s3)cc2c(=O)[nH]1
inactive: outcome [1] | Potency [2] | Potency [3] | outcome [4] | outcome [5] | Potency [6] | Potency [7] | Potency [8] | outcome [9] | outcome [10] | outcome [11] | Potency [19] | outcome [20] | Potency [13] | outcome [14] | Potency [15] | Potency [17] | outcome [16]

CCN[C@@H]1C[C@H](N)[C@@H](OC2OC(CN)=CCC2N)[C@H](O)[C@H]1O[C@H]1OC[C@](C)(O)[C@H](NC)[C@H]1O (stereo not given in full)
inactive: cytotoxicity increase [1] 8.84% [at 0.29 µM] | cytotoxicity [2] 3.46% [at 0.29 µM] | cytotoxicity increase [3] -3.76% [at 0.29 µM] | cytotoxicity increase [4] -0.876% [at 0.29 µM] | activity change, negative = cytotoxic [5] 0.169% [at 0.29 µM] | activity change, negative = cytotoxicity [6] 3.34% [at 0.29 µM] | activity change, negative = cytotoxicity [7] 0.47% [at 0.29 µM] | activity change [18] 1.26% [at 0.29 µM] | activity change, negative = cytotoxicity [8] 0.414% [at 0.29 µM] | cytotoxicity increase [9] 3.81% [at 0.29 µM] | activity change, negative = cytotoxicity [10] 0.862% [at 0.349 µM] | viability change, negative = cytotoxic [11] 0.329% [at 0.349 µM] | activity change, negative = inhibition [13] 3.34% [at 0.349 µM] | activity change, negative = cytotoxicity [14] 1.54% [at 0.349 µM] | viability change, negative = cytotoxic [17] 0.171% [at 0.349 µM] | activity change [16] 0.0974% [at 0.349 µM]

CCCCCC(C)N (stereo not given)
inactive: outcome [1] | Potency [2] | Potency [3] | outcome [4] | outcome [5] | Potency [7] | outcome [18] | Potency [8] | outcome [9] | outcome [10] | outcome [11] | Potency [19] | Potency [13] | outcome [14] | Potency [17] | outcome [16]

CC(CC=O)CC(C)(C)C (stereo not given)
inactive: outcome [1] | Potency [2] | Potency [3] | outcome [4] | outcome [5] | Potency [6] | Potency [7] | Potency [8] | outcome [9] | outcome [10] | outcome [11] | outcome [12] | Potency [13] | outcome [14] | Potency [15] | Potency [17] | outcome [16]

CCOC(=O)COc1cc(-n2ncc(C(F)(F)F)c(C)c2=O)c(F)cc1Cl
inactive: outcome [1] | Potency [2] | outcome [4] | outcome [5] | Potency [6] | Potency [7] | outcome [18] | Potency [8] | outcome [9] | outcome [10] | outcome [11] | Potency [19] | outcome [12] | Potency [13] | outcome [14] | Potency [15] | Potency [17] | outcome [16]

CC1=NN(c2cccc(S(=O)(=O)O)c2)C(=O)C1
inactive: outcome [1] | Potency [2] | outcome [4] | outcome [5] | Potency [6] | Potency [7] | outcome [18] | Potency [8] | outcome [9] | outcome [10] | outcome [11] | Potency [19] | outcome [12] | Potency [13] | outcome [14] | Potency [15] | Potency [17] | outcome [16]

C=CCCC(=O)O
inactive: outcome [1] | Potency [2] | Potency [3] | outcome [4] | outcome [5] | Potency [7] | outcome [18] | Potency [8] | outcome [9] | outcome [10] | outcome [11] | outcome [12] | Potency [13] | outcome [14] | Potency [17] | outcome [16]

CCOC(=O)OC(C)OC1=C(C(=O)Nc2ccccn2)N(C)S(=O)(=O)c2ccccc21 (stereo not given)
inactive: outcome [1] | Potency [2] | Potency [3] | outcome [4] | outcome [5] | Potency [7] | outcome [18] | Potency [8] | outcome [9] | outcome [10] | outcome [11] | outcome [12] | Potency [13] | outcome [14] | Potency [15] | Potency [17] | outcome [16]

C=C[Si](OC(C)=O)(OC(C)=O)OC(C)=O
inactive: outcome [1] | Potency [2] | outcome [4] | outcome [5] | Potency [6] | Potency [7] | outcome [18] | Potency [8] | outcome [9] | outcome [10] | outcome [11] | Potency [19] | outcome [12] | Potency [13] | outcome [14] | Potency [15]

CC(C)C(=O)OC(=O)C(C)C
inactive: outcome [1] | Potency [2] | Potency [3] | outcome [4] | outcome [5] | Potency [7] | outcome [18] | Potency [8] | outcome [9] | outcome [10] | outcome [11] | Potency [13] | outcome [14] | Potency [15] | Potency [17] | outcome [16]
